E coli growth-1 = counter-screen for AddAB inhibitors: E. coli growth inhibition | E. coli V3065 growth, OD600 absorbance, 18 h | inhibition, % at 11.9 µM | 330,000 tested, 0.27% active;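 active = inhibition above the campaign's mean inhibition across all tested compounds plus 3 SD, cut at about 9.9% in these data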;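 also: uninfected addAB+ strain grown without phage in ampicillin broth; 0% = DMSO wells and 100% = ciprofloxacin 0.95 µg/ml wells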
E coli growth-2 = inhibitors of Escherichia coli growth. OD600, 23 h; stronger effect = lower value. OD600 absorbance (test concentration not listed). 330,000 tested, 0.21% active;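 active = OD600 absorbance below the run mean of sample wells minus 3.6 SD, in any replicate, cut at about 0.56 in these data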
AddAB inh = less growth of phage-infected E. coli with AddAB; E. coli expressing H. pylori AddAB, absorbance growth; inhibition, % at 11.9 µM; 330,000 tested, 0.29% active; in the data active = inhibition above about 12%;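 also: 0% = vehicle wells of infected cells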
phage Ecoli inh = E. coli growth loss with phage present; 360,000 tested, 0.26% active; inhibition, % at 11.9 µM; growth absorbance; in the data active = inhibition above about 11%
Tat export inh = inhibitors of E. coli Tat protein transport | E. coli MC4100 TorA-mCherry Tat export, fluorescence | inhibition, % at 10 µM | 340,000 tested, 0.036% active;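 active = mean replicate inhibition at least 50% and at least half of replicates individually reaching 50%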;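 also: exported cargo escapes ClpAP degradation while cytoplasmic cargo is degraded and loses fluorescence; 0% = median of neutral control wells and 100% = median of NaSCN control wells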
AddAB conf = confirmation screen: growth loss of phage-infected E. coli expressing H. pylori AddAB. 880 tested, 64% active. E. coli V3065 expressing H. pylori AddAB, T4 phage, OD; T4 phage with gene 2 nonsense mutations. AID 488942. inhibition, % at 11.9 µM. shares compounds with AddAB inh;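 active = mean inhibition above a set limit taken from the earlier primary screen, cut at about 13% in these data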;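 also: higher means less bacterial growth since AddAB block lets phage replicate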
RecBCD counter = counter-screen: growth loss of RecBCD+ E. coli with mutant T4 phage; shares compounds with AddAB inh; E. coli V66 + mutant T4 phage, OD growth; inhibition, % at 11.9 µM; 880 tested, 73% active;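 active = mean inhibition above the mean of solvent-only control wells plus 3 SD, cut at about 4% in these data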;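 also: optical density read after an 18 h incubation at 37 °C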
bact viab count = counter-screen for AddAB inhibitors: inhibitors of bacterial viability. shares compounds with AddAB inh. absorbance (AddAB counterscreen). inhibition, % at 11.9 µM. 880 tested, 35% active. AID 488956; in the data active = inhibition above about 25%
RecBCD conf = growth loss of phage-infected V66 E. coli, RecBCD confirmation screen. 890 tested, 45% active. shares compounds with phage Ecoli inh. inhibition, % at 11.9 µM. E. coli V66 + T4 2- phage, growth OD;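 active = mean inhibition over triplicates exceeding the hit threshold derived in the original primary screen, cut at about 11% in these data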
Ecoli viability = counter-screen for RecBCD inhibitors: inhibitors of bacterial viability; 890 tested, 29% active; E. coli viability, absorbance (OD) growth; inhibition, % at 11.9 µM; shares compounds with phage Ecoli inh; in the data active = inhibition above about 20%;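 also: E. coli strain V66 grown with compound alone and no phage infection; 0% = bacteria with DMSO vehicle only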
AddAB phage OD = growth loss of phage-infected AddAB E. coli, RecBCD counter-screen; shares compounds with phage Ecoli inh; E. coli expressing H. pylori AddAB + T4 phage, OD growth; gene 2 mutant T4, recBCD-deleted host; inhibition, % at 11.9 µM; 890 tested, 45% active;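 active = mean inhibition above the solvent-only control wells' mean plus 3 SD, cut at about 22% in these data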;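 also: higher means less bacterial growth from phage killing when AddAB is blocked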
* = called active by the depositor; . = not tested or not shown; + = active, no number; ! = a repeat was not active. Shown are actives, neighbours in structure and some others; about 0.5% of the full set was active somewhere.

SMILES	E coli growth-1	E coli growth-2	AddAB inh	phage Ecoli inh	Tat export inh	AddAB conf	RecBCD counter	bact viab count	RecBCD conf	Ecoli viability	AddAB phage OD
COC(=O)C1=C(c2ccc(OC(F)(F)F)cc2)C[C@@H]2CC[C@H]1N2C(=O)N1CCc2cc(OC)c(OC)cc2C1	.	.	.	1.7	.	.	.	.	.	.	.
CN(C)[C@@H]1C(=O)C(C(N)=O)=C(O)[C@@]2(O)C(=O)C3=C(O)c4c(O)cccc4[C@@](C)(O)C3C[C@@H]12 (stereo not given in full)	100.0*	.	94.3*	101.5*	147.1*	101.2*	101.0*	101.5*	100.9*	102.1*	101.2*
Fc1ccc(CNC2CN3CCC2CC3)cc1 (stereo not given)	-0.9	0.693	-0.6	12.8*	-12.1	.	.	.	-4.8	-3.7	0.8
C[n+]1ccc(-c2cc[n+](C)cc2)cc1	10.3*	0.663	12.1	21.5*	-5.1	.	.	.	13.0*!	12.9	21.3*
Cc1cc(=O)oc2c(C)c(OCC(=O)N3C[C@H]4C[C@@H](C3)c3cccc(=O)n3C4)ccc12	0.3	0.697	1.2	2.0	-6.2	.	.	.	.	.	.
Nc1nonc1C(=O)N/N=C/c1ccc([N+](=O)[O-])o1	8.5	.	16.6*	18.4*	-15.7	98.5*	6.7*	15.8	7.9	4.9	61.1*
CNS(=O)(=O)c1ccc(N=Cc2c(O)n(-c3ccc(C)cc3)c(=O)[nH]c2=O)cc1	1.0	0.698	1.3	0.1	-7.2	.	.	.	.	.	.
Cc1cccc(-n2c(/C=C/c3ccc([N+](=O)[O-])o3)nc3ccccc3c2=O)c1	3.1	0.653	4.8	2.5	-3.9	.	.	.	.	.	.
CN(C)C1(c2nnnn2-c2ccc(Cl)cc2)CCCCC1	0.5	.	10.4	2.7	-2.4	.	.	.	.	.	.
CN(C)[C@@H]1C(=O)C(C(N)=O)=C(O)[C@@]2(O)C(=O)C3=C(O)c4c(O)ccc(Cl)c4[C@@](C)(O)[C@H]3C[C@@H]12	80.6*	.	78.8*	91.4*	162.7*	98.7*	94.6*	99.2*	96.6*	102.4*	99.8*
CCOc1ccccc1N1C(=O)NC(=O)/C(=C/c2ccc3c4c(cccc24)CC3)C1=O	2.1	0.696	-2.1	2.1	-7.5	.	.	.	.	.	.
COC12C(COC(N)=O)C3=C(C(=O)C(C)=C(N)C3=O)N1CC1C2N1C (stereo not given)	98.7*	0.0535*	94.2*	81.7*	80.4*	97.5*	89.0*	98.7*	94.1*	94.2*	96.3*
N/C(=N\[N+](=O)[O-])N/N=C/c1ccc(O)cc1	1.1	.	0.9	1.8	0.4	.	.	.	.	.	.
Oc1cc(Cl)ccc1Oc1ccc(Cl)cc1Cl	97.7*	0.046*	96.6*	97.0*	137.3*	.	.	.	98.8*	100.1*	99.0*
C[CH2][Hg][S]c1ccccc1C(=O)O	101.0*	0.0605*	+	+	-126.5	+	+	98.4*	+	105.5*	+
COC(=O)C1=COC(C)C2CN3CCC4(C(=O)Nc5ccccc54)C3CC12 (stereo not given)	-2.3	0.74	1.2	11.2*	3.4	.	.	.	-1.6	-0.4	2.0
CCc1nnc(NS(=O)(=O)c2ccc(N=Cc3c(O)n(-c4ccc(Cl)cc4)c(=O)[nH]c3=O)cc2)s1	8.4	0.607	9.1	12.5*	-7.9	.	.	.	3.8	1.9	19.6
